Screens deposited in PubChem by several laboratories.
GC-B act – GC-B (human) receptor activation. P20594. HEK293-GC-B cells, CNP EC30, cGMP TR-FRET; 0% at EC30 CNP, 100% saturating CNP. activation, % at 10 µM. 370,000 tested, 0.11% active. AID 1920062;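 active = activation at 10 µM reaching about 35% in either raw or pattern-adjusted values, limit read from the data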
M18AAP inhibitor – PfM18AAP enzyme inhibition. 290,000 tested, 1.2% active. recombinant PfM18AAP, H-Glu-NHMec fluorogenic cleavage. AID 1822. inhibition, % at 7.35 µM;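 active = inhibition above the campaign mean inhibition over all tested compounds plus 3 SD, cut at about 28% in these data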;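 also: 0% = plate median of test compound wells and 100% = 2 mM ZnCl2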
NPR1 activator – GC-A (human) enzyme activation; P16066; HEK293 GC-A cells, cGMP TR-FRET, EC30 ANP; 0% at EC30 ANP, 100% saturating ANP; AID 1671463; activation, % at 10 µM; 370,000 tested, 0.14% active; in the data active = activation above about 40%
Rce1 inhib – inhibitors of yeast Ras-converting enzyme; Q03530; yeast membranes, quenched prenylated peptide cleavage fluorescence; calls only; 290,000 tested, 0.27% active; AID 2563;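 active = fall in fluorescence gain of 50% or more versus controls, with final raw signal at or below 3038400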;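 also: plate controls were neutral control wells for no effect and wells lacking membranes for full effect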
PLC-gamma1 inh – blocks human PLC-gamma1 enzyme activity. purified PLC-gamma1, fluorogenic substrate, fluorescence. inhibition, % at 12.2 µM. 370,000 tested, 0.84% active. AID 720700; in the data active = inhibition above about 9.5%
Target sequence (P19174 whole entry, looked up): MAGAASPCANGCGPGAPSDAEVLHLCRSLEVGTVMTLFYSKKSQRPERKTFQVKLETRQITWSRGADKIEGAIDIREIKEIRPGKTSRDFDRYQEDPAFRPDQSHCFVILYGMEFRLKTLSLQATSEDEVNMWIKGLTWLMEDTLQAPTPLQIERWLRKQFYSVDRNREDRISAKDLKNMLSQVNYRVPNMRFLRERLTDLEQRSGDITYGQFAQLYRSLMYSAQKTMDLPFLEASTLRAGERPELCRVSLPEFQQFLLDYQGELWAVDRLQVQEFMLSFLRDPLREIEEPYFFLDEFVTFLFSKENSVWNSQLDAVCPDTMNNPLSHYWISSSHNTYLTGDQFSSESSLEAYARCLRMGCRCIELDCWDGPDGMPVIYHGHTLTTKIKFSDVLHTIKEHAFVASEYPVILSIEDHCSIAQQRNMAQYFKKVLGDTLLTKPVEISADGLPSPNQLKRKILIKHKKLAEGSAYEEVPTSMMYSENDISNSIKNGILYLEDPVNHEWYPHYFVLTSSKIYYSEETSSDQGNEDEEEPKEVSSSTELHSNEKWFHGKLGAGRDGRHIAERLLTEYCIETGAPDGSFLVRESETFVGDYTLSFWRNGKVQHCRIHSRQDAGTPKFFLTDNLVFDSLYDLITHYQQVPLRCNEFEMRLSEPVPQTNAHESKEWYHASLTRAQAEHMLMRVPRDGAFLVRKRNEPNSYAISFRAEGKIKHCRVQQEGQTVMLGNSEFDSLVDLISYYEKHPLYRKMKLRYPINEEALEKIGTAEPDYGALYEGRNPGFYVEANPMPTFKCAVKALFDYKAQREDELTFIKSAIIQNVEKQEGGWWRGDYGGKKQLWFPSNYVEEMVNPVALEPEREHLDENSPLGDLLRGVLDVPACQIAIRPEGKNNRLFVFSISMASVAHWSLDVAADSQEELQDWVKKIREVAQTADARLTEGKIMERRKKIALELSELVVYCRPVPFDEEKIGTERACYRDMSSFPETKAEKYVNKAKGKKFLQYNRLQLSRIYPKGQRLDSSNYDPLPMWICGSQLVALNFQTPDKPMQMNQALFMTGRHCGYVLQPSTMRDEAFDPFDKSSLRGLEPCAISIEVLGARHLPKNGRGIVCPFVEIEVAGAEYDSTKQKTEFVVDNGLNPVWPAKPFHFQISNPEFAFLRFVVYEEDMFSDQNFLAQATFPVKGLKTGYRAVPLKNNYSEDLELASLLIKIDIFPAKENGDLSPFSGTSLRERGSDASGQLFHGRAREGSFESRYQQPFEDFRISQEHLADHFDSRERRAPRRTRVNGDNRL
PLC-beta3 inh – PLC-beta3 (human) inhibition, primary screen; Purified PLC-beta3, fluorogenic substrate, fluorescence; inhibition, % at 12.2 µM; 370,000 tested, 0.18% active; Q01970; in the data active = inhibition above about 11%;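 also: 0% = median of compound wells on plate and 100% = full blocker control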
* = called active by the depositor; i = inactive; . = no result given; + = active, no number. A selection: hits, their analogues and other compounds. The true share with any hit is near 2.2%.

SMILES | GC-B act | M18AAP inhibitor | NPR1 activator | Rce1 inhib | PLC-gamma1 inh | PLC-beta3 inh
CC(C)CC1Nc2ccc(C(=O)NCc3ccc4c(c3)OCO4)cc2NC1=O (stereo not given) | . | 29* | . | i | . | .
COC(=O)C1CN(Cc2cn(Cc3ccccc3)nn2)CCS(=O)(=O)N1Cc1ccc(C)cc1 (stereo not given) | -4 | . | 1 | . | 1 | 0
CCOC(=O)c1c(NC(=O)CSc2nc3ccccc3s2)sc(C)c1C | 12 | 30* | 4 | i | 8 | 4
CCC1Sc2ccccc2N(CC(=O)NCc2ccccc2OC)C1=O (stereo not given) | -3 | 4 | -1 | i | 2 | 1
C=CCN1C(=O)[C@@H](CC(=O)N2CCCC2)[C@]2(C(=O)OC)CCCCC=C12 | -2 | . | 2 | . | 5 | -21
CC(=O)N1CCC(=NNc2nc3ccccc3s2)CC1 | -3 | 23 | 3 | i | -14 | -15
Cc1c(C(=O)NCc2cccs2)oc2ccccc12 | 5 | -12 | 7 | i | 2 | 1
CC(O)CN(CC(C)O)c1ccc2c(c1)Cc1cc([N+](=O)[O-])ccc1-2 (stereo not given) | 27 | . | 45* | . | -436 | i
O=c1c2c3nc4ccccc4nc3n(Cc3ccccc3)c2ncn1Cc1ccco1 | 48* | -17 | 46* | . | -122 | -169
COc1ccc(CCNC(=O)c2c(N)[nH]c(C(=O)c3ccccc3)c2-c2ccc(N(C)C)cc2)cc1 | -6 | . | -2 | . | -20 | -31
O=C(COc1ccc2ccc(=O)oc2c1)NCCc1c[nH]c2ccc(F)cc12 | -2 | -15 | -9 | + | 1 | -6
CC(=O)N1c2ccc([N+](=O)[O-])cc2NC(=O)CC1C (stereo not given) | -1 | -7 | 4 | + | 0 | 2
COc1ccccc1Nc1nn2c(=O)c3ccc(C(=O)N4CCC(C)CC4)cc3nc2s1 | 20 | 5 | 17 | i | 0 | -9
CCN(CC)c1ccc(NC(=O)c2ccc(NC(=O)C3CCCO3)cc2)c(C)c1 (stereo not given) | 1 | 31* | -4 | . | -2 | 1
C=CCn1c(COc2ccccc2)nnc1SCC(=O)Nc1ccc(Oc2ccccc2)cc1 | 6 | . | -2 | . | -2 | -1
COc1ccccc1C(=O)N/N=C/c1ccc2c(c1)OCO2 | 1 | -5 | -1 | . | -16 | -31
COC(=O)[C@]12C[C@H](CC(=O)NCc3cccc4ccccc34)C(=O)N(Cc3cccc4ccccc34)C1=C[C@H](C1CCCC1)O[C@@H]2C | -1 | . | -3 | . | -2 | -2
CCCCNc1c(-c2ccc(SC(C)CC)c(OC)c2)nc2ccc(Cl)cn12 (stereo not given) | 21 | . | 40* | . | i | i
CC(=O)Oc1ccc(C(=O)Nc2ccc(S(=O)(=O)NCC3CCCO3)cc2)cc1 (stereo not given) | -2 | -3 | -5 | + | -1 | -8
Cc1cc(C)n(-c2nc3ccccc3c(=O)n2OCC(=O)N(C)C)n1 | 5 | 2 | 2 | + | 0 | 1
Cc1ccc(CNc2nc(-c3cccs3)nc3ccccc23)cc1 | 39* | 3 | 30 | i | -56 | -72
CCNc1nc2c(c(=O)n(Cc3ccccc3)c(=O)n2C)n1Cc1ccccc1 | 40* | -2 | 40 | i | 5 | 2
CCCCCCS(=O)[C@H]1CS(=O)(=O)C[C@@H]1S(=O)CCCCCC (stereo not given in full) | 2 | 0 | 1 | i | 3 | 11*
CCN(CC)C(=S)SSC(=S)N(CC)CC | 20 | 36* | 16 | i | -1 | -1
COc1ccc(-n2nc(C(=O)NCC(=O)N3CCCC(C)C3)c3ccccc3c2=O)cc1 (stereo not given) | 1 | -9 | 2 | i | -71 | -132
CCn1c(=O)n(CC(=O)N2CCN(c3ccc(F)cc3)CC2)c(=O)c2ccccc21 | 2 | . | 0 | . | -3 | -4
CCOC(=O)COc1ccccc1/C=C\[N+](=O)[O-] | . | 32* | . | i | . | .
O=C1Cc2ccccc2C(=O)N1 | -1 | . | 6 | . | 11* | 0
COc1ccc(CNC(=O)[C@@H](Cc2ccccc2)NC(=O)[C@H]2O[C@@H](n3ccc(=O)[nH]c3=O)[C@H](O)[C@@H]2O)cc1 | 2 | . | 2 | . | 0 | 2
